assay: small-molecule binders of probe aInhba, primary screen, biochemical, small-molecule microarray, 635/667 nm fluorescence (AID 1148); conditions: higher = more signal;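 note: score merges 667nm spot fluorescence with signal-to-noise for antibody binding to printed compounds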

Row | SMILES | composite z-score
1 | COc1cc(Cc2cc3c(c(CCc4ccccc4)n2)[Si](C(C)C)(C(C)C)O[C@H]3c2ccccc2)cc(OC)c1OC | 0.182
2 | C[C@]12C(=O)N(CCO)[C@@H]3C(=O)N(c4ccc(Cl)cc4)CC=CC31O[C@@H]1/C=C\CCCOC(=O)C12 (stereo partly specified) | -0.21
3 | COc1cc2c(cc1O)C(C)N(Cc1sc3ccccc3c1Cl)CC2 (stereo unspecified) | 0.0021
4 | CN1C(=O)C2C=CC(C(O)c3ccc([N+](=O)[O-])cc3)N(Nc3ccccc3)C2C1=O (stereo unspecified) | 0.179
5 | COC(=O)[C@@]1(Cc2ccc(F)cc2)[C@H]2c3cc(C(=O)N(C)C)n(CCF)c3C[C@H]2CN1C(=O)c1ccccc1 | 0.117
6 | O=C/C=C/c1ccc(-c2ccccc2)cc1 | -0.101
7 | C=C(C(=O)CC[C@@H](OC(=O)c1ccccc1-c1ccccc1C(=O)O)c1ccc(OCCO)cc1)C(C)C | -0.0468
8 | COc1ccc(C#Cc2ccc3c(c2)[C@]2(C(=O)N3)[C@H](c3ccccc3OCCO)N3[C@H](c4ccccc4)[C@H](c4ccccc4)OC(=O)[C@H]3[C@@H]2C(=O)NC[C@H](O)c2ccccc2)cc1 | -0.0259
9 | O=C1NC(=O)C2C1C=CC(C(O)c1ccc(F)cc1)N2Nc1ccc(Cl)cc1Cl (stereo unspecified) | -0.0645
10 | C[C@@]1([C@@H](NS(=O)(=O)c2cccc3cccnc23)c2ccc(-c3ccccc3)cc2)C[C@H]1C1CCCCC1 | 0.417
11 | O=C1N(Cc2ccccc2)c2ccccc2C[C@@]12N=C(c1ccc(OCCCO)cc1)O[C@H]2c1ccccc1 | -0.0963
12 | COc1ccc(NN2C(C(O)c3ccccc3)C=CC3C(=O)N(C4CCCCC4)C(=O)C32)cc1 (stereo unspecified) | 0.19
13 | C[C@]1(C(=O)NC2CC2)c2ccccc2C(=O)N(Cc2cc(F)cc(C(F)(F)F)c2)[C@H]1c1ccc(CO)cc1 | -0.242
14 | O=C(CS)NCCCCCCNC(=O)[C@H]1C[C@H]2C(=O)NCC(=O)N2[C@H]1c1cccc(OCCO)c1 | -0.226
15 | COC(=O)[C@@]1(Cc2ccc(OC)cc2)[C@H]2c3cc(C(=O)N(C)C)n(Cc4c(CO)[nH]cc(C)c4=O)c3C[C@H]2CN1C(=O)c1ccccc1 | 0.0219
16 | COCCCNC(=O)[C@@]1(Cc2ccccc2I)c2ccccc2C(=O)N(C2CCCCC2)[C@H]1c1ccc(CO)cc1 | 0.115

Row | SMILES | composite z-score
17 | COC(=O)[C@@]1(Cc2ccc(OC)cc2)[C@@H]2[C@@H](CC(=O)[C@H]2CC(=O)C(=O)N(C)C)CN1C(=O)c1ccccc1 | 1.83
18 | C=C(C(=O)CC[C@@H](OC(=O)c1ccccc1-c1ccccc1C(=O)O)c1cccc(OCCO)c1)C(C)C | 0.0391
19 | CC(C)C[C@@H]1NC(=O)[C@H]2C[C@@H](C(=O)O)[C@@H](c3cccc(OCCO)c3)N2C1=O | 0.0228
20 | Cc1ccc(S[C@]2(C(=O)NCc3ccccc3)CC(=O)N(Cc3ccccc3C(F)(F)F)[C@@H]2c2ccc(CO)cc2I)cc1 | 0.144
21 | CC(C)N1CC=CC23O[C@@H]4/C=C\CCCOC(=O)C4[C@H]2C(=O)N(C(C)CO)[C@@H]3C1=O (stereo partly specified) | -0.176
22 | COC(=O)Cn1c(C(=O)N(C)C)cc2c1C[C@H]1CN(C(=O)c3ccccc3)[C@@](Cc3ccccc3)(C(=O)OC)[C@@H]21 | 0.105
23 | COc1c(C)cc(-c2cc3c(c(CCc4ccccc4)n2)[Si](C(C)C)(C(C)C)O[C@H]3c2ccccc2)cc1C | -0.128
24 | CCCCCN1CC=CC23O[C@@H]4/C=C\CCCOC(=O)C4[C@H]2C(=O)N(CCCCCO)[C@@H]3C1=O (stereo partly specified) | -0.128
25 | C[C@]1(C(=O)NCC(F)(F)F)c2ccccc2C(=O)N(Cc2cc(C(F)(F)F)cc(C(F)(F)F)c2)[C@H]1c1ccc(CO)cc1 | -0.0963
26 | COC(=O)C[C@H]1O[C@]2(C(=O)N(C)c3ccccc32)[C@@H](C)[C@@H]1[Si](C)(C)c1ccccc1 | -0.204
27 | COc1ccc([Si](C)(C)[C@H]2[C@H](CC(=O)N3CCC[C@H]3CO)O[C@@]3(C(=O)N(C)c4ccccc43)[C@@H]2C)cc1 | 0.152
28 | COCCOC(=O)N1C(=O)[C@@]2(c3cc(C#CCC(C(=O)OC)C(=O)OC)ccc31)[C@H](C(=O)N1CCc3cc(OC)c(OC)cc3C1)[C@H]1C(=O)O[C@H](c3ccccc3)[C@H](c3ccccc3)N1[C@@H]2c1ccccc1OCCO | -0.025
29 | O=C1C2C=CC(C(O)C(c3ccccc3)c3ccccc3)N(Nc3ccccc3F)C2C(=O)N1c1ccccc1 (stereo unspecified) | 0.0183
30 | CC1C2C(CCCO)=CC(C3C(=O)N(C(N)=O)C(=O)C23)N1Cc1cccc(OC(F)(F)F)c1 (stereo unspecified) | -0.0531
31 | CN(C)CCCC[C@@H]1NC(=O)[C@H]2C[C@@H](C(=O)NCCCCCCNC(=O)CS)[C@@H](c3cccc(OCCO)c3)N2C1=O | -0.101
